The list is not random: actives were taken first. Their share in the collection is about 3.8%.
H9c2 protect = myocardial damage modulation in H9c2 cells; H9c2 cardiomyocytes, H2O2 injury protection, ATPLite, 2 h; protection from H2O2 cell death, % at 20 µM; hit rate 0.63% among 360,000; AID 588492;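 active = compounds giving at least 50% protection of heart cells from peroxide-induced death in the single-dose screen, raw or plate-pattern-corrected value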;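 also: 0% = DMSO wells with peroxide and 100% = DMSO wells without peroxide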
MPTP inh = permeability transition pore inhibition | isolated mouse mitochondria, Ca2+ swelling absorbance, 30 min | inhibition, % at 10 µM | hit rate 1.4% among 360,000 | AID 602449;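 active = inhibition of 50% or more, scaled per plate between neutral and stimulator controls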;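 also: 0% = DMSO wells given calcium and 100% = 1 mM EGTA wells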
aDG glyco up = increases alpha dystroglycan glycosylation | Pro5-aDG cells, alpha-DG glycosylation AlphaScreen (IIH6); 0% Pro5, 100% B10-LARGE cell signal | hit rate 0.22% among 360,000 | activation, % at 10 µM;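 active = activation of at least 8% versus controls, or a plate z-score of at least 8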;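 also: Pro5 are CHO cells carrying HIG-tagged alpha-DG that lacks glycosylation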
Yeast superoxide = lowers age-related superoxide in aged yeast cells. superoxide response (% of plate mean), % at 10 µM. S. cerevisiae aged cells, superoxide DHE fluorescence; hits give low values. AID 2690. hit rate 0.18% among 330,000;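 active = superoxide response under a set limit, about three screen SD below normal, cut at about 65% in these data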;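 also: yeast aged for seven days with compound at 30 °C before DHE staining; 100% = average MFI of all compound-treated wells on the plate with controls excluded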
FAS TE block = FAS thioesterase (human) inhibition | P49327 | recombinant FAS-TE, OMFH fluorogenic substrate, fluorescence endpoint | inhibition, % at 15 µM | hit rate 0.67% among 360,000 | AID 602261;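 active = compounds whose normalised, plate-corrected inhibition of enzyme fluorescence in the single-dose primary screen is 50% or more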;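 also: 0% = DMSO with enzyme and 100% = substrate without enzyme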
Mot1-301 SUMO = inhibitors of SUMOylation pathway: yeast Mot1-301 growth rescue. S. cerevisiae Mot1-301 growth rescue, ATP luminescence, 38.5C; percent above DMSO median, 100 means doubled. AID 2716. hit rate 1% among 320,000. growth rescue, % at 18.8 µM;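 active = every valid replicate shows activation above 250% relative to neutral control wells; inactive = the rest, any valid replicate at or below 250%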;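 also: OY570 slx delta 5 strain wells were the positive control but not used for scaling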
Rh123 counter = mitochondrial membrane potential, counter-screen; isolated mitochondria, Rhodamine 123 fluorescence; AID 624504; shares compounds with MPTP inh; inhibition, % at 10 µM; hit rate 78% among 5,000; in the data active = inhibition above about 22%;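 also: 0% = DMSO vehicle and 100% = positive control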
MPTP swell DR = dose response confirmation of mitochondrial permeability transition pore inhibitors; shares compounds with MPTP inh; isolated mitochondria swelling, absorbance; IC50, µM; hit rate 58% among 780; in the data active = IC50 below about 20 µM
MPTP counter DR = active in counter-screen for permeability transition pore inhibitors; shares compounds with MPTP inh; isolated mitochondria counterscreen, fluorescence read-out; IC50, µM; hit rate 49% among 780; in the data active = IC50 below about 80 µM
The depositor's hits bear a star; i = inactive; · = no result shown.

SMILES	H9c2 protect	MPTP inh	aDG glyco up	Yeast superoxide	FAS TE block	Mot1-301 SUMO	Rh123 counter	others
CN1OC[C@@H]2CN[C@H](c3cccc(Oc4ccccc4)c3)C[C@@H]21	2	-3	0	·	-4	·	·
CCCC[C@H](CN[C@@H](CNC)[C@H](C)CC)NCCC12CCC(CC1)C2	-21	100*	1	92	-3	-22	-17	MPTP swell DR=6.1*;MPTP counter DR=>80
CC(C)CC(N)c1csc(NC(=O)c2cc(C(C)(C)C)nn2Cc2ccccc2)n1 (stereo not given)	-11	4	-1	·	-20	·	·
CCCC1=NN(c2ccc([N+](=O)[O-])cc2)C(=O)/C1=C\N(C)C	-2	78*	0	120	10	23	26*
CCN1C=C(C(C)=O)C(=O)CC1	6	-1	0	·	-10	·	·
CSc1ccccc1NC(=O)Nc1cccc(F)c1	-7	45	1	91	9	2	·
Cc1c(C#N)c(N)nc2c3c(sc12)NC(=O)CC3c1ccc(F)cc1 (stereo not given)	37	0	0	110	0	8	·
O=C(COc1ccc(/C=N/NC(=O)c2cccnc2)cc1)Nc1ccccc1	19	-1	0	101	-4	7	·
C[C@H](O)[C@@H]1CN2CCc3c([nH]c4ccccc34)[C@@H]2C[C@@H]1N(C)C(=O)Nc1ccc(Br)cc1	-7	83*	0	·	0	·	104*
CCOc1cc(CNC2CCCC2)cc(Cl)c1OCc1ccccc1	-23	68*	2	97	-14	12	-3	MPTP swell DR=3.1*;MPTP counter DR=49*
Clc1ccc2[nH]cc(-c3nnnn3-c3ccccc3)c2c1	-6	76*	0	106	4	-5	82*
O=C(Nc1cccnc1)Nc1ccc(Br)cc1Cl	-9	58*	0	113	3	-4	80*
N#C/C(=C(/O)c1ccccc1F)c1nc2cc(C(F)(F)F)ccc2s1	1	96*	0	95	6	-7	92*
O=C(NCCc1ccccc1)c1ccc2c(=O)[nH]c3c(C(=O)NCC4CCCO4)sc(=S)n3c2c1 (stereo not given)	16	0	0	121	26	-16	·
Cc1c(Cl)cccc1NC(=S)NCc1ccc(F)cc1	-2	9	0	94	12	22	·
O=C(Nc1ccccc1)c1nc[nH]c1C(=O)Nc1ccccc1F	1	0	0	·	0	·	·
COc1cc(Cl)ccc1OCc1cc(C(=O)N2CCN(C3CCCCC3)CC2)no1	-2	-1	0	·	0	·	·
Cc1ccc(-n2nc(C(=O)O)c(C)c(C#N)c2=O)cc1Cl	2	1	0	103	12	-7	·
Cc1ccc(C(NC(=O)NC(C)c2ccccc2)C(Cl)(Cl)Cl)cc1F (stereo not given)	-11	76*	1	99	16	-1	83*
CCN(CC)S(=O)(=O)c1ccc(N2CCN(c3ccccc3OC)CC2)c(N)c1	-23	108*	2	112	12	-12	98*
O=C(CSC1CC(=O)N(CC(c2ccccc2)c2ccccc2)C1=O)Nc1ccc(Cl)cc1 (stereo not given)	-14	75*	1	105	24	·	79*
Cc1ccc(C(O)c2ncc(-c3ccccc3C(F)(F)F)[nH]2)cc1F (stereo not given)	-2	5	0	·	-1	·	·
O=C(Nc1ccc2c(c1)CCCN2C(=O)c1cccs1)c1ccccc1	7	-1	0	118	-3	214	·
CCOC(=O)c1nc2sc3c(c2c(=O)[nH]1)CCC(C)C3 (stereo not given)	-11	1	0	84	-2	402	·
CCCN(CCC)CC(O)Cn1cc(/C=C/C(=O)c2cccs2)c2ccccc21 (stereo not given)	6	74*	1	102	-15	-24	-16
SMILES	H9c2 protect	MPTP inh	aDG glyco up	Yeast superoxide	FAS TE block	Mot1-301 SUMO	Rh123 counter	others
COc1ccc(C(C(=O)NCC2CCCO2)N(Cc2cccs2)C(=O)c2snc(C(N)=O)c2N)cc1OC (stereo not given)	30	-1	0	95	0	8	·
CCCc1cc(=O)oc2c(C)c(OCc3nn[nH]n3)ccc12	3	2	0	108	20	5	·
Cc1ccc([N+](=O)[O-])cc1N=Nc1c(-c2ccc([N+](=O)[O-])cc2)[nH]n(C(N)=S)c1=O	-23	99*	-1	·	30	·	69*
COc1ccccc1NC(=O)c1cc(S(=O)(=O)NC2CCCC2)ccc1F	-2	1	1	150	21	-8	·
CCN(C(=O)c1ccc2c(=O)n3c(nc2c1)CCCCC3)c1ccc(F)cc1	-4	-1	0	106	1	206	·
Cc1ccc(C)c(N2CCN(C(=S)NC3CCCCC3)CC2)c1	-3	2	1	104	-10	-11	·
O=C(NC(NC(=S)Nc1ccc(Cl)cc1Cl)C(Cl)(Cl)Cl)c1cccc([N+](=O)[O-])c1 (stereo not given)	-7	94*	0	103	13	123	80*
CC(=O)Nc1ccc(NC(=O)Cn2nc([N+](=O)[O-])c(Br)c2C)cc1	7	2	0	95	4	2	·
N#Cc1c(N)nc(Sc2ccc(Cl)cc2)c(C#N)c1-c1ccccc1Cl	-13	76*	1	106	9	-7	56*
CCOc1cc(CNCC(C)C)cc(Cl)c1OCc1ccccc1	-6	8	1	86	-5	·	·
COC(=O)C1=NN(C(=O)c2cccc(Br)c2)C(O)(c2ccc(Cl)cc2)C1 (stereo not given)	8	67*	-1	114	48	-15	73*
CSc1nc(N)nc(SCC(=O)Nc2ccc(Cl)cc2)c1C#N	-13	85*	0	103	43	43	82*
COC(=O)c1ccccc1S(=O)(=O)NNC(=O)Nc1ccccc1	-3	-1	0	104	-2	-10	·
CCCCCOc1ccc(Br)cc1CSC(=N)N	-11	68*	0	·	-160	·	105*
CC(=O)Nc1nc(-c2ccc(Cl)cc2)ns1	-12	88*	0	90	2	14	60*
O=C1C2ON(c3ccccc3)C(c3ccncc3)C2C(=O)N1c1ccc(Br)cc1 (stereo not given)	-7	69*	0	89	3	-3	22*
O=C(O)Cc1csc2ccccc12	3	-2	0	117	-3	-5	·
